Assay results published in PubChem BioAssay (NCATS).
Records with an inconclusive call do not appear. Active and inactive are the calls of the source. Unless noted, the call rests on the fitted dose curve; in most records, active means well fitted curve in the direction sought with a large enough effect; inconclusive means small, poorly fitted or top-dose-only effect, or another doubt; inactive means no such curve, though single readings can be large; an effect the other way counts as inactive or inconclusive.

Assays:
[1] = molecular target: Glucocorticoid receptor (Homo sapiens) (UniProt P04150); assay: GR-GFP Redistribution (AID 450;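 active means compounds whose dose series gives a full or clear partial fitted curve of increased nuclear translocation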; further: potency means the concentration at half of the fitted maximal effect)
[2] = molecular target: Glucocorticoid receptor (Homo sapiens) (UniProt P04150); assay: GR-EFC Redistribution (AID 451; calls by dose curve; further: potency means the concentration at half of the fitted maximal effect); settings: CHO-K1 GR-EFC translocation, beta-gal luminescence, 2 h
How it was run: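 CHO-K1 cells expressing nuclear EA and GR-ED fragments of b-gal; compounds titrated up to 46 uM final, 2 h at 37 C. GR nuclear translocation read as complemented b-gal luminescence after 1 h RT detection.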

[3] = molecular target: Mitogen-activated protein kinase 10 (Mus musculus) (UniProt Q61831); assay: JNK3 AlphaScreen Assay (AID 530; active means well fitted curve in either direction with a large enough effect, not every such curve was filed as active;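 further: kinase came from lysate of stimulated human HepG2 cells; signal reports phosphorylation of biotinylated GST-cJun 1-79 at Ser73 with 10 µM ATP; on the % scale 0 is the no-effect control and ±100 the full control effect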)
How it was run: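 qHTS format: compounds tested as titrations against IL-1beta/TNF-alpha-activated HepG2 lysate JNK3 with biotin-GST-cJun substrate and 10 uM ATP at room temperature. Loss of anti-phospho-cJun AlphaScreen signal indicates inhibition.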

[4] = molecular target: 3',5'-cyclic-AMP phosphodiesterase 4B (Homo sapiens) (UniProt Q07343); assay: qHTS Assay for Inhibitors of PDE-IV (AID 607; active means well fitted activation curve with a large enough effect in the main read-out, with a control signal flat, not every such curve was filed as active; further: % of control where 0% means no effect)
How it was run: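 Live HEK293 cells with a modified cyclic nucleotide-gated (CNG) channel report intracellular cAMP via membrane-potential dye fluorescence (ex 535/em 590 nm). Endogenous PDE-IV was targeted. Compounds were tested at up to 22.9 uM final; RO 20-1724 100 uM served as control.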

[5] = molecular target: Cytochrome P450 3A4 (Homo sapiens) (UniProt P08684); assay: qHTS Assay for Activators of Cytochrome P450 3A4 (AID 885); further: nearly all actives have a fitted effect of over 65% in size
How it was run: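 Quantitative HTS format: compounds preincubated with 20nM human CYP3A4 and Luciferin-PPXE substrate at KM, reaction started by NADPH regeneration, stopped after 60 min, luciferase luminescence read 20 min later.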

[6] = molecular target: ATP-dependent 6-phosphofructokinase (Trypanosoma brucei brucei) (UniProt O15648); assay: qHTS Assay to Find Inhibitors of T. brucei phosphofructokinase: hit validation (AID 492961);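 further: luminescence reports ADP formed as PFK phosphorylates fructose-6-phosphate with ATP; on the % scale 0 is the no-effect control and ±100 the full control effect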
How it was run: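 Inhibition of parasite PFK is measured as reduced ADP formation, quantified via luciferase after ATP depletion. Assay used 0.1 mM ATP, 0.5 mM F6P, 1.25 nM enzyme, 45 min incubation.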

[7] = molecular target: Ubiquitin carboxyl-terminal hydrolase 1 (Homo sapiens) (UniProt O94782); assay: Inhibitors of USP1/UAF1: Pilot qHTS (AID 504865);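 further: rhodamine fluorescence freed from ubiquitin-rhodamine substrate followed over time; top concentration of the series differs between compounds; on the % scale 0 is the no-effect control and ±100 the full control effect; nearly all actives have a fitted effect of over 35% in size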
How it was run: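 Deubiquitinase activity followed as kinetic rhodamine fluorescence release from 150 nM Ub-Rho. 1 nM USP1/UAF1 with compound, after 15 min room-temperature preincubation, in HEPES pH 7.8 buffer containing TCEP, EDTA, BSA and Tween-20.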

[8] = molecular target: Luciferin 4-monooxygenase (Photinus pyralis) (UniProt P08659); assay: Biochemical firefly luciferase enzyme assay for NPC (AID 624030);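 further: purified P. pyralis luciferase at 10 nM with luciferin and ATP substrate; 0% = DMSO and -100% = full luciferase inhibition by PTC124 control; nearly all actives have a fitted effect of over 70% in size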
How it was run: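 Purified P. pyralis luciferase at 10 nM in 50 mM Tris Acetate (final), luminescence read within 5 minutes of enzyme addition to compounds. Activity normalised to PTC124 versus DMSO; concentration-response curves classed by r2, magnitude and activity.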

[9] = S16 Schwann cell viability assay (CellTiter-Glo assay) (AID 624031);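 further: native untransfected S16 rat Schwann cells; cellular ATP luminescence as a viability measure; plate controls were DMSO-treated cells for no effect and cell-free wells for full effect; nearly all actives have a fitted effect of over 70% in size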
How it was run: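 Concentration-effect curves come from CellTiter-Glo luminescence of S16 rat Schwann cells after 24 h compound exposure. Each reading was normalized to DMSO wells (0%) and wells without cells, and curves were ranked by r2 and response magnitude.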

[10] = S16 Schwann cell PMP22 intronic element beta-lactamase assay (AID 624044; calls by dose curve;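 further: 0% = DMSO and -100% = potassium clavulanate positive control; nearly all actives have a fitted effect of over 15% in size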); settings: S16 rat Schwann cells, PMP22 element beta-lactamase FRET, 24 h; ratio activity, negative = inhibition: at 38.3 µM (top of the series)
How it was run: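 Rat S16 Schwann cells with beta-Lac driven by a PMP22 intronic element, compound-treated 24 h at 37 °C. LiveBLAzer FRET B/G read: 460 nm normalized to potassium clavulanate vs DMSO; 535 nm FRET as viability; concentration-effect curves classified.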

[11] = qHTS profiling for inhibitors of Plasmodium falciparum proliferation (AID 504749);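 further: 0% = DMSO vehicle and full inhibition = artemisinin control; nearly all actives have a fitted effect of over 60% in size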; settings: P. falciparum in erythrocytes, SYBR Green DNA, 72 h, at 12.8 µM (top of the series)
How it was run: (§1)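 Readout was DNA-dye fluorescence from lysed cultures, ex 485/em 535 nm. Parasitized red cells had grown 72 h with compound; data scaled between 0.29 uM artemisinin and DMSO wells and corrected using vehicle-only plates.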

[12] = system: 3D7; assay: as above; settings: P. falciparum in erythrocytes, SYBR Green DNA, 72 h; series mostly up to 28.7 µM
How it was run: as §1

[13] = system: 7G8; assay: as above; settings: P. falciparum in erythrocytes, SYBR Green DNA, 72 h; series mostly up to 28.7 µM
How it was run: as §1

[14] = system: AA1029; assay: as above; settings: P. falciparum in erythrocytes, SYBR Green DNA, 72 h; series mostly up to 28.7 µM
How it was run: as §1

[15] = system: AS120; assay: as above; settings: P. falciparum in erythrocytes, SYBR Green DNA, 72 h; series mostly up to 28.7 µM
How it was run: as §1

[16] = system: ATS189; assay: as above; settings: P. falciparum in erythrocytes, SYBR Green DNA, 72 h; series mostly up to 28.7 µM
How it was run: as §1

[17] = system: ATS95; assay: as above; settings: P. falciparum in erythrocytes, SYBR Green DNA, 72 h; series mostly up to 28.7 µM
How it was run: as §1

[18] = system: C2A; assay: as above; settings: P. falciparum in erythrocytes, SYBR Green DNA, 72 h; series mostly up to 28.7 µM
How it was run: as §1

[19] = system: CP185; assay: as above; settings: P. falciparum in erythrocytes, SYBR Green DNA, 72 h; series mostly up to 28.7 µM
How it was run: as §1

[20] = system: CP191; assay: as above; settings: P. falciparum in erythrocytes, SYBR Green DNA, 72 h; series mostly up to 28.7 µM
How it was run: as §1

[21] = system: CP192; assay: as above; settings: P. falciparum in erythrocytes, SYBR Green DNA, 72 h; series mostly up to 28.7 µM
How it was run: as §1

[22] = system: CP194; assay: as above; settings: P. falciparum in erythrocytes, SYBR Green DNA, 72 h; series mostly up to 28.7 µM
How it was run: as §1

[23] = system: CP201; assay: as above; settings: P. falciparum in erythrocytes, SYBR Green DNA, 72 h; series mostly up to 28.7 µM
How it was run: as §1

[24] = system: CP203; assay: as above; settings: P. falciparum in erythrocytes, SYBR Green DNA, 72 h; series mostly up to 28.7 µM
How it was run: as §1

[25] = system: CP211; assay: as above; settings: P. falciparum in erythrocytes, SYBR Green DNA, 72 h; series mostly up to 28.7 µM
How it was run: as §1

[26] = system: CP217; assay: as above; settings: P. falciparum in erythrocytes, SYBR Green DNA, 72 h; series mostly up to 28.7 µM
How it was run: as §1

[27] = system: CP237; assay: as above; settings: P. falciparum in erythrocytes, SYBR Green DNA, 72 h; series mostly up to 28.7 µM
How it was run: as §1

[28] = system: CP238; assay: as above; settings: P. falciparum in erythrocytes, SYBR Green DNA, 72 h; series mostly up to 28.7 µM
How it was run: as §1

[29] = system: CP247; assay: as above; settings: P. falciparum in erythrocytes, SYBR Green DNA, 72 h; series mostly up to 28.7 µM
How it was run: as §1

[30] = system: CP250; assay: as above; settings: P. falciparum in erythrocytes, SYBR Green DNA, 72 h; series mostly up to 28.7 µM
How it was run: as §1

[31] = system: CP252; assay: as above; settings: P. falciparum in erythrocytes, SYBR Green DNA, 72 h; series mostly up to 28.7 µM
How it was run: as §1

[32] = system: CP256; assay: as above; settings: P. falciparum in erythrocytes, SYBR Green DNA, 72 h; series mostly up to 28.7 µM
How it was run: as §1

[33] = system: CP260; assay: as above; settings: P. falciparum in erythrocytes, SYBR Green DNA, 72 h; series mostly up to 28.7 µM
How it was run: as §1

Chain of Glucocorticoid receptor (Homo sapiens) (P04150 whole entry, looked up, the tested form may be a part): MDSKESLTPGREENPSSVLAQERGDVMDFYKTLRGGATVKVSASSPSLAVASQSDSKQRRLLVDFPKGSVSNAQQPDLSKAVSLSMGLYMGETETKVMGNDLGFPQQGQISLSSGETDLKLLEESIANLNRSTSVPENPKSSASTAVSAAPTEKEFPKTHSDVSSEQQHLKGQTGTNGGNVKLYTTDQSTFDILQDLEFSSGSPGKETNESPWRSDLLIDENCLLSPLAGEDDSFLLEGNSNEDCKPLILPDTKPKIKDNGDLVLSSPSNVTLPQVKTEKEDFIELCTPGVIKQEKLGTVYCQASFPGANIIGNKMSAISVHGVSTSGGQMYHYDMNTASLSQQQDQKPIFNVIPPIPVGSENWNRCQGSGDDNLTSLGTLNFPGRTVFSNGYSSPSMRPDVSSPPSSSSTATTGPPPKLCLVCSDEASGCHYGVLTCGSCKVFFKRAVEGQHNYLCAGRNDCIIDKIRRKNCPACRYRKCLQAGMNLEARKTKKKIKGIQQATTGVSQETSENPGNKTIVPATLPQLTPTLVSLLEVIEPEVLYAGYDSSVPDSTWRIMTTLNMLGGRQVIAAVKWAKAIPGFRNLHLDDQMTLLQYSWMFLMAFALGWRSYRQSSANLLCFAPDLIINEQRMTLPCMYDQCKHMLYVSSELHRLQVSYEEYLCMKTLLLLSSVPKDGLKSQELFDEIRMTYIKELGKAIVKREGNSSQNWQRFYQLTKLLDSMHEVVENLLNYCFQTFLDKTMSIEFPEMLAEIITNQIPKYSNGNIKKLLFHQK
Chain of Ubiquitin carboxyl-terminal hydrolase 1 (Homo sapiens) (O94782 whole entry, looked up): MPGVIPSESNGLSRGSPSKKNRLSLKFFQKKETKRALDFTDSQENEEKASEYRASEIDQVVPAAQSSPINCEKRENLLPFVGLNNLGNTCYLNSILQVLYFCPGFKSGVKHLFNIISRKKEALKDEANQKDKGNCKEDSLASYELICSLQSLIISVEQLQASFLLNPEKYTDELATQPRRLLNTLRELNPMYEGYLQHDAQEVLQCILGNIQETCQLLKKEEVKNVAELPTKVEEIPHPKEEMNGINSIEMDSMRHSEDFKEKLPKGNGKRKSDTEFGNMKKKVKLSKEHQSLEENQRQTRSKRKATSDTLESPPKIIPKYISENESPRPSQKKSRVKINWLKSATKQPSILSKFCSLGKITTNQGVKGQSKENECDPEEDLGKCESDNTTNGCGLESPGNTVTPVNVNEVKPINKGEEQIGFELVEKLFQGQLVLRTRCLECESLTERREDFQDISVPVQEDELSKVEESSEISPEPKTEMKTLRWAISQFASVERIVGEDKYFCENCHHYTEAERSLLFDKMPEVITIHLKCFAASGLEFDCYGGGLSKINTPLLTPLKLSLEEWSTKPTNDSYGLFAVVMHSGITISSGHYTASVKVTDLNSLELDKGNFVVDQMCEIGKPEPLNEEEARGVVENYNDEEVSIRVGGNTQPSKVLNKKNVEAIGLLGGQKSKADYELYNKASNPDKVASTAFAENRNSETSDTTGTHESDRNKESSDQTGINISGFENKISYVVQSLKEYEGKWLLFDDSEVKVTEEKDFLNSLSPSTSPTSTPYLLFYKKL
Chain of ATP-dependent 6-phosphofructokinase (Trypanosoma brucei brucei) (O15648 whole entry, looked up): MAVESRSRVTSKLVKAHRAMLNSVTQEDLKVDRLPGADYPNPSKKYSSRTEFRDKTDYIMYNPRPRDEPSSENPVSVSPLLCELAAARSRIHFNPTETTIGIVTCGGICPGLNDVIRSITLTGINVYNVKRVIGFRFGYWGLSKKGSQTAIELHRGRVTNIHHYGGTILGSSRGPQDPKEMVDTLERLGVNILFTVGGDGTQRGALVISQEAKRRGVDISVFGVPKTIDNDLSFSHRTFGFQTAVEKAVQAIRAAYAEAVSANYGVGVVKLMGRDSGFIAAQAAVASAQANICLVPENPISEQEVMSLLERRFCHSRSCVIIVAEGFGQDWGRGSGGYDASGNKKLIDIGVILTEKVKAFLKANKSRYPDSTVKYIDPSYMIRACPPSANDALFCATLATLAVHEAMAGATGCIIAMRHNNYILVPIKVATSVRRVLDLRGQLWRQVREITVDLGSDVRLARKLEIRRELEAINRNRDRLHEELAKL
Chain of Luciferin 4-monooxygenase (Photinus pyralis) (P08659 whole entry, looked up): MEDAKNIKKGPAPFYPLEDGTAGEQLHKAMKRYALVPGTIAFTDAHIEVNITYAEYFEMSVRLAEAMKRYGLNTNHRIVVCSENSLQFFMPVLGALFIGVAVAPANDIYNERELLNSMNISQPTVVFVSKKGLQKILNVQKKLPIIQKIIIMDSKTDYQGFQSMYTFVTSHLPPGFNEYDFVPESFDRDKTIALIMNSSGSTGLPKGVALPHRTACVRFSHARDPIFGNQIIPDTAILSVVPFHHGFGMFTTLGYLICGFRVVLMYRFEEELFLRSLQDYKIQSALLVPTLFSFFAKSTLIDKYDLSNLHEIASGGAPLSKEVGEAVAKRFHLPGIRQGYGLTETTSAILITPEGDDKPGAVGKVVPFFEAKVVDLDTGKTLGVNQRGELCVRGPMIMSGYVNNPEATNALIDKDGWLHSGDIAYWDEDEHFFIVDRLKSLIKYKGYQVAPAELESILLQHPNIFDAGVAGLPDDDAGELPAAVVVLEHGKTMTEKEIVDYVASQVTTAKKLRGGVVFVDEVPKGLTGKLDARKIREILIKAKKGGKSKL
Chain of Cytochrome P450 3A4 (Homo sapiens) (P08684 whole entry, looked up): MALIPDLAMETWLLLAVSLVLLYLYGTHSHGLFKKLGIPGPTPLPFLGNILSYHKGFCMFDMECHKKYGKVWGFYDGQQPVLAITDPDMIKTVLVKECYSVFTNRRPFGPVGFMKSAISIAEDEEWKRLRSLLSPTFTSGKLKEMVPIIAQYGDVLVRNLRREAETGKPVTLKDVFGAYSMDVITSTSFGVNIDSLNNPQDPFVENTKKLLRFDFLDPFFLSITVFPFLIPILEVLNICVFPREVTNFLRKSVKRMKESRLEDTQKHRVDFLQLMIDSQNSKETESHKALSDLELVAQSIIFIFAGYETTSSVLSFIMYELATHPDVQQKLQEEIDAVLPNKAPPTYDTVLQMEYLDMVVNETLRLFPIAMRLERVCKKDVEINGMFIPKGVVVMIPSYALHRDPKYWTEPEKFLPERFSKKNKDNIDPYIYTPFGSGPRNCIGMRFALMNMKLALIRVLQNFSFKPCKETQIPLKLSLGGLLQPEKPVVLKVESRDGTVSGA
Chain of 3',5'-cyclic-AMP phosphodiesterase 4B (Homo sapiens) (Q07343 whole entry, looked up): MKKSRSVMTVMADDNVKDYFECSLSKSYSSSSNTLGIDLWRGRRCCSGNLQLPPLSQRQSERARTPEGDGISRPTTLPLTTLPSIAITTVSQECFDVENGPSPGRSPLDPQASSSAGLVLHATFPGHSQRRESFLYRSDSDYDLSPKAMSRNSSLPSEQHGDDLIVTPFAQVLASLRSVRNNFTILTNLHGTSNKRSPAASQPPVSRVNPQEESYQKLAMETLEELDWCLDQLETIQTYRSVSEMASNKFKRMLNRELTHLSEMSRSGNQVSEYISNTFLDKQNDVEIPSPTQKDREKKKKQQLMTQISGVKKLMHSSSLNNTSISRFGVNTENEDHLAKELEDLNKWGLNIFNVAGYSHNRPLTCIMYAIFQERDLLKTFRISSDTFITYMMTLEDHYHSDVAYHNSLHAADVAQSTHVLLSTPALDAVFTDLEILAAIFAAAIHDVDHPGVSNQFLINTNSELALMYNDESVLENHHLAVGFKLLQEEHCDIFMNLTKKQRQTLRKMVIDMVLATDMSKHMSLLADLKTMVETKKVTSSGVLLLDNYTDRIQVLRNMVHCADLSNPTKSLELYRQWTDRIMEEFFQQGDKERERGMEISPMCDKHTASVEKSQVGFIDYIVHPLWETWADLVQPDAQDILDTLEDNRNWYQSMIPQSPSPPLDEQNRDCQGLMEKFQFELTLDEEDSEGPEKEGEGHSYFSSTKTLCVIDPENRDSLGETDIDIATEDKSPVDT

CCCC[C@H]1C(=O)N(c2ccccc2)N(c2ccc(O)cc2)C1=O
inactive: Potency [1] > 20.6 µM | Potency [2] > 20.6 µM | Potency [3] | Potency [4] | Potency [5] | Potency [6] | Potency [7] | Potency [8] | Potency [9] | Potency [10] | activity, negative = inhibition ([11]; parasite line A) -7.31% | activity, negative = inhibition ([11]; parasite line B) 3.99% | Potency [12] | Potency [13] | Potency [14] | Potency [15] | Potency [16] | Potency [17] | Potency [18] | Potency [19] | Potency [20] | Potency [21] | Potency [22] | Potency [23] | Potency [24] | Potency [25] | Potency [26] | Potency [27] | Potency [28] | Potency [29] | Potency [30] | Potency [31] | Potency [32] | Potency [33]
